Results as given in the supplement of paper PMC6555819.

tested on: RARb:RXRa (NR concentration 270 nM, RXRa partner concentration 90 nM); assay: PBM binding z-score (relative to random genomic background probes); higher = stronger binding; sequences stand for … in GC…GCGATTGACAGCGTAGAATGAAGG
Method in brief: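 Random background probes are the reference for binding z-scores. These scores derive from regression-normalized fluorescence on custom Agilent 4×180K protein-binding microarrays incubated 1 h with ligand-free nuclear receptor dimers. Binding was detected with antibodies against each partner (one per run).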

Row | Sequence | PBM binding z-score
1 | CGTCCAAGGTCAAGGTCGGTGAAAGAGACTCGAA | 5.34
2 | TCTTGTAGATCAATAGAGGTTCAGAAAGTGCGCT | 0.0734
3 | CCTACTGGGCCAACGTCATTGATCAGTCAAAGCA | -0.00134
4 | AGAACGAGGGCACGCAGAGTTGATAGCAGAGTAG | 2.92
5 | GCCTATAGGTAATACAAGGTGAAAGTCCGATTGT | 0.666
6 | TAGCCTAGGTCATTGGGCGAGTATAGTACGCATC | 3.69
7 | ACAGACAGGTGAGTGAAGGTAACTAAGCTGGACG | 0.425
8 | TTACCAAGTTGAGCTGAGGTCGTTGATCCAACTC | 0.659
9 | TGAGTGAGGTTAAAGATCAGGGAACGTGGCGTCG | 2.15
10 | CCTCGGAGGACTGAAGGTCAGAGCTGTCCGCTTT | 2.38
11 | CCTACTGGGCCACGGTCATTGATCAGTCAAAGCA | 1.56
12 | GGAACGAGGACATTCGAGTTGATAGCATGGCGAT | 0.344
13 | CTACCAAGGAGAACAAGGTCGTTGATTACTATTC | 0.589
14 | TCGAGTAGGTTGGGGGCATTCAGAATGGCGTCGA | 1.6
15 | CCAGATAGGTGAAAGGTAACTCAGTCTGGTACGC | 1.31
16 | ACTCGGAGGACAAAGGCCAGAGCTACGCCAGTGA | 1.44
17 | CAAACTAGGTCAAGTTCAAAGTCGGTTTGTGCCA | 4.88
18 | GTACCAAGGTGGATAGGTCGTTGATGAGTAGGCG | 0.368
19 | TCTGCTCGGTCAGTTGGTCAGCTAACGAGCTGCC | 1.73
20 | CATACAGTGTCAGCTAGGCCAGAGTAGGGACGGC | 1.04

Row | Sequence | PBM binding z-score
21 | CGTCCAAGGACAAAGGTCAGTGAAGAGATGACGG | 4.56
22 | TCTATTACTTGATTAGGGCAACCGAAACAGCGGA | 0.983
23 | ACTATTAGTTGAGACGAGGACAACCGATAGGTTG | 0.366
24 | GGTATTAGTTGAAAGGGCAACCGAATGATTCTCG | 2.42
25 | CCGACTGGGGCAAGGGTACCATAACGCACAGCCA | 0.933
26 | CGTCCAAGGTCAGCAGGTCAGTGACAGCGACGTG | 5.27
27 | CAAGCTAGGTCACGAAAGGTCAAAGTCGAATGAC | 5.61
28 | TAGCCTAGGTCATGCGGGCCATTATAGTGTCGGC | 3.69
29 | CAAACTAGGTCACCGGAAGGTCAAAGACCGCATG | 5.2
30 | TCATATAGGTAAATGCTAGGTGAAAGCCCGATCT | 0.444
31 | CTCGAAAGGTCGTGCTCAGGCGAGTATACCAAAC | 3.98
32 | GCTAGTTGGTCAGTAAAAGTTCACACACCGGTCG | 2.73
33 | CCGACTGGGGCATAAGGTTACCTTAAGCCAGCCC | 1.49
34 | TAGCCTAGGTCATTCAGGGGCCAGTAAAGAAAGC | 3.86
35 | CATACTGGGTCAGCTAGGCCAGAGTAGGGACGGC | 3.04
36 | CAGCCTAGGTCAGTGCCAGTATAGGAGGAACGTT | 3.17
37 | TCTCGGAGGACACGAAAGGTCAGATCTCGACATC | 4.15
38 | CAAACTAGGTCAAAGGTCCAAGTCGAGCCAACCA | 4.19
39 | CAAACTAGGTCCAAGGTCAAAGTCGAGCCAACCA | 3.51
